# In all, about 320,000 compounds went through this assay and about 2,100 (0.66%) were called active. Inconclusive results (about 53%) are left out. Calls follow the shape of the dose curve; as a rule, active = well fitted inhibition curve with a large enough effect in the signal ratio, with a control signal flat (not every such curve was filed as active); inconclusive = small, poorly fitted or top-dose-only effect, or effect the other way, or a change in a side signal; inactive = flat fitted curve, though single readings scatter; the % refers to the signal ratio. The list comes from a sample in which actives are over-represented; it also holds similar structures and randomly drawn compounds.
# Assay: qHTS Assay for Lipid Storage Modulators in Drosophila S3 Cells;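 as to cell number change: cells counted by Cell Tracker Red CMTPX staining in the red channel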; as to lipid storage change, negative = inhibition: % is scaled to controls: 0 for no effect and ±100 for the full control effect
# Conditions: BODIPY lipid droplet fluorescence, 18-24 h, cells fed with added oleic acid; cell number change: measured here: cell count max response; series mostly up to 46.1 µM
# In short: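 Laser-scanning cytometry quantifies lipid droplet accumulation (500–530 nm total intensity; droplet/cell object ratio) in oleic acid-fed (400 uM added) Drosophila S3 cells treated with a concentration series. 20 uM Triacsin C defined 100% inhibition.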
# Potency is read from the fitted curve at half-maximal effect.
Structure (SMILES),Potency,cell number change [%],"lipid storage change, negative = inhibition"
O=C1CC(c2ccc3c(c2)OCCO3)Oc2ccc([N+](=O)[O-])cc21 (centres undefined),7.31 µM (active),-9.91,–
Cc1ccc(C(=O)CCC(=O)OCC(=O)N(CC(C)C)c2c(N)n(Cc3ccccc3)c(=O)[nH]c2=O)cc1,inactive,20.5,–
O=C(CN(C(=O)CCC(=O)Nc1nccs1)c1ccccc1F)NCCc1ccccc1,inactive,18.7,–
CC(C)CC(NC(=O)C(NC(=O)OC(C)(C)C)C(C)C)C(N)=O (centres undefined),inactive,1.19,–
CCOC(=O)c1c(C)nc(-c2ccccc2)nc1N,inactive,1.72,–
O=C(c1ccc(-c2ccccc2)cc1)N1CCN(Cc2ccccn2)CC1,inactive,-0.729,–
CCN(CC(=O)Nc1cccc(S(=O)(=O)N2CCOCC2)c1)Cc1ccccc1,–,–,-10.6% [at 0.0737 µM] (inactive)
COc1ccc(NC(=O)C2CCN(S(C)(=O)=O)CC2)cc1OC,inactive,11.1,–
Cc1ccc(-n2c(C)nnc2SCC(=O)N2CCc3ccccc3C2)cc1,inactive,-10.8,–
CC(=O)Nc1cccc(Oc2ccc3c(c2)C(=O)NC3=O)c1,inactive,-4.38,–
Cc1cc(OCC(=O)NNC(=S)NCC2CCCO2)cc(C)c1Cl (centres undefined),inactive,-9.63,–
Cc1ccsc1/C=C/c1n[nH]c(=O)c(C#N)c1C,inactive,22.2,–
CCN(CC)CCNC(=S)Nc1ccc(Cl)cc1,inactive,1.74,–
O=C(CC1C(=O)NCCN1Cc1ccc(-c2ccccc2)cc1)NCCOc1cccnc1 (centres undefined),inactive,-0.0435,–
Cn1c(SCC(=O)N2CCc3ccccc3C2)nnc1-c1ccncc1,inactive,6.69,–
COc1ccc(CC(=O)Nc2cccc(S(=O)(=O)N3CCCCCC3)c2)cc1OC,20.6 µM (active),-6.09,–
COC(=O)c1ccc(NC(=O)CN2CCCC2)cc1,inactive,-13.3,–
COc1cccc(CNC(=O)C2(C)Oc3ccccc3NC2=O)c1 (centres undefined),23.1 µM (active),10.7,–
CCc1ccccc1NC(=O)c1cnc2n(c1=O)CCS2,inactive,-5.43,–
O=C(c1nc2ccccn2c1CNCCCn1ncc2ccccc21)N1CCOCC1,inactive,25.5,–
O=C(NCc1ccc(F)cc1)C1CCCN1C(=O)Nc1ccc(F)cc1 (centres undefined),inactive,12.2,–

Structure (SMILES),Potency,cell number change [%],"lipid storage change, negative = inhibition"
COc1ccccc1NC(=O)C1CCCN(c2cnccn2)C1 (centres undefined),inactive,17.3,–
Cc1ccc(CN2CCN(/N=C/c3sccc3C)CC2)c(C)c1,inactive,-17.1,–
COC(=O)c1ccc(C2c3[nH]c4ccccc4c3C[C@H]3C(=O)N(C4CC4)CC(=O)N23)cc1 (some centres undefined),inactive,-1.73,–
O=C(C1CCC1)N1CCc2cc(S(=O)(=O)N3CCN(c4ccccn4)CC3)ccc21,inactive,-12.3,–
CCOC(=O)CC1=NS(=O)(=O)c2ccccc2N1,inactive,8.13,–
CC(C)[C@H](NC(=O)NCc1ccc(Cl)cc1)C(=O)O,inactive,–,–
Cc1cc(-c2csc(N)n2)c(C)n1CCc1ccccc1,inactive,-18.9,–
C/C(=N\O)C(=O)Nc1ccccc1,inactive,5.48,–
O=C(C[n+]1ccccc1)N/N=C/c1cccc(Cl)c1Cl,inactive,4.15,–
O=C1OCCC1Sc1nnc(-c2cccc(Br)c2)o1 (centres undefined),20.6 µM (active),-11.2,–
COc1ccc(-n2c(C)cc(C(=O)NC3CCCCC3)c2C)cc1,inactive,-26.1,–
O=C(CCCC(=O)OCC(F)(F)C(F)F)Nc1ccc(NC(=O)CCCC(=O)OCC(F)(F)C(F)F)cc1,inactive,25.6,–
Cc1nc2ccccn2c1C(=O)NNC(=O)Nc1cccc(C(F)(F)F)c1,1.46 µM (active),-6.44,–
COc1ccc(Cl)cc1NC(=O)CN(C)CC(=O)Nc1ccccc1-c1ccccc1,inactive,22.9,–
O=C(Nc1ccc(S(=O)(=O)N2CCOCC2)cc1)c1cccc(Br)c1,inactive,-4.91,–
CCn1c(SCC(=O)Nc2sc3c(c2C#N)CCC(C(C)(C)C)C3)nnc1-c1ccco1 (centres undefined),inactive,-7.68,–
CCc1noc(C)c1C(=O)Nc1ccccc1N1CCOCC1,inactive,–,–
Cc1cc(Cl)c2oc(C(=O)N3CCN(C4CCS(=O)(=O)C4)CC3)c(C)c2c1 (centres undefined),inactive,16.7,–
CCC(=O)Nc1ccc2oc(-c3cccnc3)nc2c1,inactive,17.6,–
O=C(O)c1oc2ccc(Br)cc2c1-n1cccc1,inactive,–,–
COc1ccccc1NC(=O)/C(C#N)=C/c1cccnc1,inactive,14.4,–

Structure (SMILES),Potency,cell number change [%],"lipid storage change, negative = inhibition"
CCn1cc(C(=O)NCCN(CC(C)C)CC(C)C)c(=O)c2cc(S(=O)(=O)N3CCOCC3)ccc21,7.31 µM (active),0.403,–
CC1CC1C(=O)N(C)CC(=O)Nc1cccc(F)c1 (centres undefined),–,-4.04,-4.95% [at 0.0737 µM] (inactive)
CCS(=O)(=O)Nc1cccc(-c2ccc3nnc(-c4cccnc4)n3n2)c1,5.8 µM (active),-27,–
CCOc1ccc(NC(=O)Nc2cc(OCC(F)(F)F)cc(OCC(F)(F)F)c2)cc1,5.8 µM (active),-25.7,–
CCCCn1c(CCNC(=O)c2ccco2)nc2ccccc21,inactive,8.05,–
CCn1c(=S)sc2c(=O)n(CC(=O)Nc3ccccc3)c(C)nc21,inactive,22.9,–
COC(=O)c1ccc(-n2c(C)nc(=O)c(-c3ccccc3)c2C)cc1,inactive,0.97,–
Cc1ccc(OCC(=O)NNC(=O)c2cccnc2)cc1C,inactive,0.125,–
CC(=O)c1ccc(NC(=S)NC(=O)/C=C/c2ccco2)cc1,inactive,-2.35,–
Cn1nnnc1SCC(=O)Nc1ccccc1Br,inactive,-3.35,–
CC(C)(CO)N=C1NS(=O)(=O)c2cc([N+](=O)[O-])ccc21,inactive,2.18,–
CCC(NC(=O)Nc1nnc(C(F)(F)F)s1)(C(F)(F)F)C(F)(F)F,16.4 µM (active),-12.6,–
CCc1ccc(NC(=O)CN(N=Nc2nonc2C)c2nonc2C)cc1,inactive,–,–
O=C(COC(=O)CNC(=O)c1ccco1)Nc1ccc(Cl)cn1,inactive,–,–
Cc1ccc(NC(=O)CSc2nnc(C3CC3)n2N)cc1S(=O)(=O)N1CCOCC1,inactive,12.4,–
Cc1ccc(C)n1NC(=O)c1cccc(Cl)c1,20.6 µM (active),–,–
CC(NC(=O)c1ccncc1)C(c1cccs1)N1CCOCC1 (centres undefined),inactive,1.4,–
CC(=O)Nc1ccc(S(=O)(=O)N2CCN=C2SCc2cccnc2)cc1,inactive,-0.745,–
CSc1ccccc1OCc1cc(C(=O)NCCN2CCCc3ccccc32)no1,inactive,–,–
COc1cccc(C(=O)Nc2nnc(S(=O)(=O)N(C)Cc3ccc(F)cc3)s2)c1,29.1 µM (active),-17.9,–
O=C(Nn1c(=O)[nH]c2ccsc2c1=O)c1ccccc1,inactive,-16.2,–

Structure (SMILES),Potency,cell number change [%],"lipid storage change, negative = inhibition"
CCOC(=O)C1=C(C)Nc2ccccc2N=C1NC(=O)/C=C/c1ccc(OC)cc1OC,inactive,0.577,–
COc1ccc(N2CCN(C(=O)CSc3nc4ccccc4c(=O)[nH]3)CC2)cc1,inactive,-2.61,–
CC(=O)NCCc1ccc(S(=O)(=O)Nc2ccc(C)c(S(=O)(=O)N3CCOCC3)c2)cc1,inactive,-24.8,–
CCOC(=O)N1CCN(C(=O)CCc2cc(OC)c(OC)c(OC)c2)CC1,inactive,18.4,–
COc1ccc(NC(=O)Cn2nnc(C(=O)NCCc3ccccc3)c2N)c(OC)c1,inactive,6.1,–
O=C(N/N=C\c1cn(-c2ccccc2)nc1-c1ccccc1)c1ccc(Br)o1,23.1 µM (active),6.81,–
CCn1c(=O)c(C(=O)NCc2ccccc2OC)c(O)c2ccccc21,inactive,3.38,–
Cc1nnc(SCc2ccc(F)cc2Cl)s1,inactive,-1.12,–
C[C@H](NC(=O)CCCOc1ccc(Cl)cc1Cl)c1nnc2ccccn12,18.4 µM (active),5.34,–
CCSc1nc(-c2ccccc2)nc(C(Cl)Cl)n1,5.17 µM (active),-6.95,–
O=C(NCCOc1nc(N2CCCCC2)nc(N2CCOCC2)n1)Nc1ccccc1,0.731 µM (active),-5.19,–
COCCCNC(=O)/C=C1\Sc2ccccc2N(Cc2ccccc2F)C1=O,inactive,12.6,–
O=C(Nc1ccccc1F)Nc1ccc([N+](=O)[O-])cc1Cl,inactive,6.06,–
CCOc1ccc(CCNC(=O)c2ccc(=O)[nH]c2)cc1OCC,inactive,0.381,–
S=C(NCc1cccc(Cl)c1)NCc1ccco1,inactive,29.3,–
CN(C(=O)c1ccc(F)c(S(=O)(=O)N2CCOCC2)c1)C1CCCCC1,inactive,0.139,–
CCCCC(=O)NC(c1ccccc1OC)c1ccc2cccnc2c1O (centres undefined),inactive,-24,–
Cc1cc(C)c(Cn2c3ccccc3c3cnn(CC(=O)NCc4ccccn4)c(=O)c32)c(C)c1,14.6 µM (active),17.6,–
Cc1ccc(S(=O)(=O)Oc2ccc(/C=C3/C(=N)N4C(=NC3=O)SN=C4S(C)(=O)=O)cc2)cc1,inactive,-5.51,–
COc1cccc(NC(=O)COc2ccc(C(=S)N3CCN(C)CC3)cc2OC)c1,8.2 µM (active),–,–
Cc1nc(SCC(=O)c2ccc(Cl)cc2)c([N+](=O)[O-])[nH]1,inactive,-28.5,–
